# Laboratory results: PubChem BioAssay (NCI)
# The panel holds about 83,000 compounds, 20% with a hit somewhere; the sample as a whole holds those more often.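 The test compound was applied at a single concentration to cells in 96-well plates for 48 hours, and percent growth was recorded.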 Values without a mark were called inactive. Activity calls are given as the source filed them. How the source made its calls: active means growth percent below 10; inactive means the rest.
# Test system: EKVX NSCLC
# Test: NCI-60 one-dose screen, 48 h (100 = growth as untreated, 0 = no growth, -100 = all killed)
# Conditions: 10 µM unless noted
row,SMILES,growth
1,COCCOC(=O)C1=C(C)NC(=S)NC1c1ccc2c(c1)OCO2 (stereo not given),105%
2,O=S(=O)(Nc1ccc(F)c(Cl)c1)c1ccc(-c2cnc(C3CC3)o2)cc1,32.2%
3,NCCN1CCN(c2nccc(-c3ccc4ccccc4c3)n2)CC1,75.6%
4,CCN(CC)Cc1cc(Nc2c3ccc(Cl)cc3nc3c(C)cccc23)ccc1O,-40.4% (active)
5,N#Cc1ccc(NC(=O)Nc2ccc(Cc3ccc(NC(=O)Nc4ccc(C#N)cc4)cc3)cc2)cc1,14.5%
6,O=C1O[C@H]([C@H](O)CO)C(O)=C1O,110%
7,CCC(=O)OCc1cccc(OC)c1,91.3%
8,Cc1ccc2cnc(N)c(C#Cc3cncc(C(=O)Nc4ccc(CN5CCN(C)CC5)c(C(F)(F)F)c4)c3)c2c1,-93.9% (active)
9,COc1cc2c(cc1O)CCc1cc(O)cc(OC)c1-2,92.7%
10,CCN(CC)CCCNc1cccc2c(SCc3ccccc3)ccnc12,63.5%
11,O=C1C(Cl)=C(Cl)C(=O)c2c1nc1n2CCCC1,95.9%
12,CN1CCN(Cc2ccc(NC(=O)c3cncc(C#Cc4c(N)ncc5ccc(C#N)cc45)c3)cc2C(F)(F)F)CC1,-55.3% (active)
13,Nc1nc(SCc2ccccc2)c2ncn(C3CCCC3)c2n1,99.6%
14,COc1cc(NC(N)=NCC(C)(C)COc2ccc(C(F)(F)F)cc2)cnc1C#N,70.5%
15,CCCCCCCCCCCCCCCC(=O)OCC1OC(n2cnc3c(=S)nc(N)[nH]c32)C(OC(=O)CCCCCCCCCCCCCCC)C1OC(=O)CCCCCCCCCCCCCCC (stereo not given),48.6%
